# Assay results as given in PubChem BioAssay AID588382 (National Center for Advancing Translational Sciences (NCATS), 2011).
# The campaign covered roughly 1,300 compounds. About 150 (12%) were called active. About 30% were inconclusive and are not listed. Calls come from the whole dose curve; as a rule, active = well fitted cell-killing curve with a large enough effect; inconclusive = small, poorly fitted or top-dose-only effect, or effect the other way; inactive = flat fitted curve, though single readings scatter. This excerpt belongs to a sample that is enriched for actives.
# Assay: qHTS of small molecules that selectively kill Giardia lamblia: Hit Validation in HepG2 cytotox;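 note: compound exposure lasted overnight at 37 deg C; nearly all actives have a fitted effect of over 55% in size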;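 for activity change, negative = cytotoxicity: viability measured as cellular ATP by ATPLite luminescence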
# Conditions: cell viability; Potency: HepG2 cytotoxicity; series mostly up to 38.3 µM; activity change, negative = cytotoxicity: at the top concentration
# Outline: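 Counterscreen cytotoxicity: ATPLite luminescence (15 min, room temperature) measured in HepG2 cells exposed overnight at 37 deg C to pin-transferred compound (23 nL) after overnight pre-incubation.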
# % is set by controls: 0 for no effect and ±100 for the full control effect; potency is the fitted concentration of half-maximal effect.
Compound,"activity change, negative = cytotoxicity",Potency
CC(=O)c1c(COC(=O)c2ccc(F)cc2)nc2ccccc2[n+]1[O-],26.6% (inactive),
O=[N+]([O-])c1ccc(Nc2ccccc2)c2nonc12,-5.06% (inactive),
COc1ccccc1C1C([N+](=O)[O-])=CC([N+](=O)[O-])=CN1C (stereo not given),15.2% (inactive),
O=C(Nc1cccc2ccccc12)C12CC3CC(C1)CC(n1cnc([N+](=O)[O-])n1)(C3)C2,-8.67% (inactive),
CCC(C)Nc1ccc(NC(C)CC)cc1 (stereo not given),,0.165 µM (active)
Cc1ccc(S(=O)(=O)N2[C@@H](c3ccccc3)C(C(=O)O)=CC[C@H]2c2ccc3c(c2)OCO3)cc1,7.58% (inactive),
Cc1cc(C)c2sc(NC(=O)c3ccc([N+](=O)[O-])o3)nc2c1,-15% (inactive),
O=C(Nc1ccc2[nH]ccc2c1)c1ccccc1,,4.14 µM (active)
Cc1cc(C2=NNC(=NC3CC3)SC2)c(C)n1-c1ccccc1F,,0.927 µM (active)
Cc1nc2c(ccc3nc(NC(=O)c4ccc5c(c4)OCCO5)sc32)s1,,1.85 µM (active)
COc1cc(Nc2ccc(C)cc2)c([N+](=O)[O-])nc1[N+](=O)[O-],14.5% (inactive),
O=C(Nc1ccc(N2CCN(C(=O)c3ccc(Cl)cc3)CC2)cc1)c1ccc([N+](=O)[O-])o1,,3.29 µM (active)
Cn1nc(N)c2c(-c3ccc(Cl)cc3)c(C#N)c(N)nc21,18.2% (inactive),
Cc1nc2ccccc2n1/N=C/c1ccc([N+](=O)[O-])s1,,16.5 µM (active)
Cc1cc(=O)oc2cc(O)c(N=Nc3ccccc3)cc12,-10.3% (inactive),
O=C(/C=C/c1cccc([N+](=O)[O-])c1)c1ccco1,17.7% (inactive),
COc1ccc(CC(=O)Nc2ncc([N+](=O)[O-])s2)cc1OC,7.05% (inactive),
COc1ccccc1-c1nnc(C2CCN(S(=O)(=O)c3cccc([N+](=O)[O-])c3)CC2)o1,-11.8% (inactive),
CN1C(=O)/C(=C/c2ccc(O)c([N+](=O)[O-])c2)NC1=S,15.3% (inactive),
Cc1ccc(S(=O)(=O)N2[C@@H](c3ccc(F)cc3)C(C(=O)O)=CC[C@H]2c2cccc(C)c2)cc1,7.11% (inactive),
CC1C/C(=C/c2ccncc2)C(=O)/C(=C/c2ccncc2)C1 (stereo not given),,2.07 µM (active)
Cc1ccc(NC(=O)c2ccc([N+](=O)[O-])o2)cc1S(=O)(=O)N1CCOCC1,,13.1 µM (active)
O=C(Nc1nnc(C2=COCCO2)o1)c1cccc(F)c1,1.81% (inactive),
C=C1C=C(C)n2ncc(C(=O)Nc3ccc(C)cn3)c2N1,-8.35% (inactive),
Clc1ccc2oc(-c3ccccc3)cc(=NCCCN3CCOCC3)c2c1,-1.78% (inactive),

Compound,"activity change, negative = cytotoxicity",Potency
CCc1nc2cc([N+](=O)[O-])c([N+](=O)[O-])cc2[nH]1,17.5% (inactive),
CCc1ccc(-c2nc3c(=O)n(C)c(=O)nc-3n(CC)n2)cc1,,1.85 µM (active)
COc1cc(N=Nc2c(C)n(C)n(-c3ccccc3)c2=O)ccc1N,0.604% (inactive),
CN(C)c1ccc(N=Nc2ccccc2C(=O)OCC(=O)N2CCCC2)cc1,-11.4% (inactive),
COc1ccc(C(=O)CC(SCC(NC(C)=O)C(=O)O)c2ccc(Cl)cc2)cc1OC (stereo not given),21.9% (inactive),
Cc1ccc(S(=O)(=O)N2[C@@H](c3ccc(Cl)cc3)C(C(=O)O)=C[C@H]2CC2CCCC2)cc1,1.22% (inactive),
Cc1ccc2c(c1)c1nc3ccccc3nc1n2C,-4.9% (inactive),
O=C(COC(=O)c1ccccc1)Nc1ncc([N+](=O)[O-])s1,16.8% (inactive),
Brc1ccc(CNc2nc3ccccc3n2CCN2CCCCC2)cc1,12.6% (inactive),
Cc1ccc([C@@H]2CC=C(C(=O)O)CN2S(=O)(=O)c2ccc(C)cc2)cc1,21% (inactive),
Cc1cc(=S)nc(-c2ccccn2)[nH]1,1.95% (inactive),
CCCC12CN3CC(C)(CN(C1)C3c1ccc([N+](=O)[O-])o1)C2=O (stereo not given),23.5% (inactive),
Cc1ccc(S(=O)(=O)CC(=O)Nc2ncc([N+](=O)[O-])s2)cc1,1.79% (inactive),
Cc1cc(N)ccc1N=Nc1c(C)n(C)n(-c2ccccc2)c1=O,-14.5% (inactive),
COc1ccc(-n2nc([N+](=O)[O-])c(=NCCCN3CCCC3=O)n2O)cc1,8.35% (inactive),
CCCOC(=O)/C(=C\c1ccc([N+](=O)[O-])o1)NC(=O)c1ccccc1,-5.09% (inactive),
CN(C)c1cc(NC(=O)CNC(C)(C)CC(C)(C)C)c2ccccc2n1,-3.21% (inactive),
Cc1nnc(N/N=C/c2cccs2)[nH]c1=O,,2.07 µM (active)
CCN(CC)C(=O)Cn1cc([N+](=O)[O-])cc1[N+](=O)[O-],6.27% (inactive),
O=[N+]([O-])c1ccc(/C=C/C2=NN(c3ccccc3)C(c3ccco3)C2)o1 (stereo not given),0.147% (inactive),
CC1CCCCC1NC(=O)COc1cccnc1[N+](=O)[O-] (stereo not given),1.19% (inactive),
O=C(O)c1cccc(S(=O)(=O)N(Cc2ccccc2)c2ccccc2Cl)c1,12.9% (inactive),
O=C(NC(=S)Nc1ccc(CN2CCOCC2)cc1)c1ccc([N+](=O)[O-])cc1Cl,8.14% (inactive),
COc1cc(/C=C2\SC(=O)N(Cc3ccc(F)cc3)C2=O)cc([N+](=O)[O-])c1O,-2.93% (inactive),
CCCCC(=O)Nc1ncc([N+](=O)[O-])s1,5.49% (inactive),

Compound,"activity change, negative = cytotoxicity",Potency
Cc1ccc(C(=O)c2c3ccc([N+](=O)[O-])cc3[n+]([O-])n2CCCC(N)=O)cc1,-12.8% (inactive),
CCOC(=O)C1=C(C)NC(=O)NC1c1ccc([N+](=O)[O-])o1 (stereo not given),8.82% (inactive),
Cc1nc(C)c(C(=O)Nc2ncc([N+](=O)[O-])s2)o1,11.4% (inactive),
O=[N+]([O-])c1c(C(Cl)Cl)nn(-c2ccccc2)c1N1CCOCC1,-27.2% (inactive),
COc1ccc(C(=O)C(C)OC(=O)CNC(=O)C2CCCCC2)cc1 (stereo not given),22.2% (inactive),
O=C(CSc1ccsc1[N+](=O)[O-])NCCc1ccc(Cl)cc1,19.5% (inactive),
O=[N+]([O-])C(/C=C(/Cl)[N+](=O)[O-])=C(N1CCCCC1)N1CCCCC1,4.13% (inactive),
O=c1sc(N2CCN(c3ccc(F)cc3)CC2)nc2ccsc12,21.6% (inactive),
CCOC(=O)c1c(C)[nH]c2c1-c1ccccc1C(=O)C2=O,,2.61 µM (active)
O=c1c2c([N+](=O)[O-])cc([N+](=O)[O-])cc2nc2ccccn12,12.5% (inactive),
O=C(Nc1ccc(Cc2ccncc2)cc1)c1ccc([N+](=O)[O-])o1,,6.56 µM (active)
COc1ccc(C(=O)c2c3ccc(C(F)(F)F)cc3[n+]([O-])n2CCCN)cc1,17.3% (inactive),
O=C(Nc1nccs1)c1cc([N+](=O)[O-])ccc1Cl,-1.08% (inactive),
CS(=O)(=O)N1CCN(c2ccccc2NC(=O)c2ccc([N+](=O)[O-])o2)CC1,-6.16% (inactive),
Cc1[nH]n(C2=NCCS2)c(=O)c1N=Nc1cccc(C(F)(F)F)c1,,4.65 µM (active)
COc1ccc(C(=O)NC2CCN(S(=O)(=O)c3ccc(F)cc3)CC2)cc1,12.2% (inactive),
CCOC(=O)C1=C(C)NC2=C(C(=O)c3ccccc32)C1c1ccc([N+](=O)[O-])o1 (stereo not given),-1.83% (inactive),
O=[N+]([O-])c1nn(-c2ccc3c(c2)OCCO3)n(O)c1=NCc1ccc(F)cc1,23.9% (inactive),
O=C(c1ccc([N+](=O)[O-])o1)N1CCN(Cc2ccccc2)CC1,0.896% (inactive),
CCOC(=O)CN1C(=O)S/C(=C/c2cccc([N+](=O)[O-])c2O)C1=O,0.776% (inactive),
COc1ccc2c3n([n+]([O-])c2c1)CCN=C3c1ccc(C)cc1,6.07% (inactive),
COc1ccc(C(=O)COC(=O)c2ccccc2NS(=O)(=O)c2ccc(O)c([N+](=O)[O-])c2)cc1,9.65% (inactive),
COCCNc1cc(NCCOC)c([N+](=O)[O-])cc1[N+](=O)[O-],3.46% (inactive),
CCCCC12CN3CC(C)(CN(C1)C3c1ccc([N+](=O)[O-])o1)C2=O (stereo not given),-4.07% (inactive),
Cc1cc(C)cc(Oc2ccc(NC(=O)C3CC=CCC3C(=O)O)cc2)c1 (stereo not given),-0.27% (inactive),

Compound,"activity change, negative = cytotoxicity",Potency
Cc1ccc(CN=c2c([N+](=O)[O-])nn(-c3cccc(C)c3)n2O)cc1,9.21% (inactive),
Cc1oc2cc(O)ccc2c(=O)c1Oc1ccccc1Br,18.1% (inactive),
O=C1C(c2ccncc2)=C(O)c2ccccc21,,5.85 µM (active)
O=C(Nc1ccc2c(c1)nc1n2CCSC1)c1ccco1,,2.33 µM (active)
CCOC(=O)N1CCN(C(=O)c2ccc(Cl)c(NC(=O)c3cccs3)c2)CC1,17.8% (inactive),
O=[N+]([O-])c1nn(-c2ccc3c(c2)OCCO3)n(O)c1=Nc1ccc(Cl)cc1,20.9% (inactive),
Cc1cc(N2CCN(C)CC2)nc2ccc(NC(=S)N3CCN(c4ccc(F)cc4)CC3)cc12,,20.7 µM (active)
CC1CCc2c(sc(NC(=O)CCCn3cnc([N+](=O)[O-])n3)c2C(N)=O)C1 (stereo not given),2.15% (inactive),
CN(C)C(=O)c1cc([N+](=O)[O-])cc([N+](=O)[O-])c1N(C)C,3.41% (inactive),
Cn1c([N+](=O)[O-])cnc1N1CCN(c2nncs2)C1=O,-11.6% (inactive),
O=[N+]([O-])c1ccc(NCc2ccccc2N2CCC(CO)CC2)nc1,0.405% (inactive),
Cc1[nH]n(S(=O)(=O)Cc2ccccc2)c(=O)c1N=Nc1ccccc1Cl,10.9% (inactive),
Cc1ccc(S(=O)(=O)N2[C@@H](c3ccc(F)cc3)C(C(=O)O)=CC[C@H]2c2cccs2)cc1,16.8% (inactive),
COc1ccc(CNC(=O)COc2cccnc2[N+](=O)[O-])cc1OC,6.39% (inactive),
COc1ccccc1C(=O)NC(=O)OCCn1c(C)cnc1[N+](=O)[O-],13.5% (inactive),
Cc1ccc(S(=O)(=O)N2[C@@H](c3ccccc3)C(C(=O)O)=CC[C@H]2c2cccc(Cl)c2)cc1,6.16% (inactive),
O=C(Nc1ccc2c(c1)OCCO2)c1cc(-c2ccccn2)nc2ccc(Br)cc12,-5.28% (inactive),
CCC(=O)N1CCN(c2ccc(NC(=O)c3ccc([N+](=O)[O-])o3)cc2)CC1,,11.7 µM (active)
O=[N+]([O-])c1nn(-c2ccc3c(c2)OCCO3)n(O)c1=NC1CCCCCC1,1.36% (inactive),
Cc1oc2cc([N+](=O)[O-])c(O)c([N+](=O)[O-])c2c1C(=O)c1ccc(Cl)cc1,26% (inactive),
Cc1ccc(S(=O)(=O)N2CCN(C(=O)COc3ccc(C)nc3[N+](=O)[O-])CC2)c(C)c1,7.88% (inactive),
COC(=O)[C@@]1(Cc2ccc(OC)cc2)[C@H]2c3cc(C(=O)N4CCCC4)n(CCn4cc([N+](=O)[O-])nc4C)c3C[C@H]2CN1C(=O)c1ccccc1,3.15% (inactive),
Cn1nc(-c2cccnc2)nc2c(=O)n(C)c(=O)nc1-2,,3.69 µM (active)
O=C(NN1C(=O)c2ccccc2NC1c1ccc([N+](=O)[O-])o1)c1ccc([N+](=O)[O-])cc1 (stereo not given),-15.4% (inactive),
CCn1cnc2c([N+](=O)[O-])c(NS(=O)(=O)c3ccc(C)cc3)ccc21,-5.57% (inactive),
